Env fusion inh: HIV envelope-mediated fusion inhibition. HeLa-JRFL Env/CEM21 cell fusion, luciferase. inhibition, % at 12.3 µM. actives 1.1% (n = 360,000). AID 651610;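 active means mean replicate inhibition score of at least 50 and every replicate individually at or above 50; inconclusive means only one of the two criteria met; inactive means mean below 50 and not all replicates reaching 50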;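 further: 0% = plate neutral controls and 100% = maraviroc near 300 nM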
EWS-Fli inh: EWS/Fli transcriptional activity inhibition. inhibition, % at 12.6 µM. actives 0.67% (n = 350,000). A673 NR0B1-luciferase reporter, viability-normalised;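 active means mean inhibition of at least 50% after viability correction, with every replicate also passing that limit; inconclusive means mean reaches 50% but only one of two replicates passes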;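 further: firefly luciferase signal divided by Alamar Blue viability fluorescence both relative to DMSO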
PAX8 reporter: inhibitors of PAX8 transcriptional activity in RMG-I cells. RMG-I TPO-luciferase reporter, SteadyGlo, 24 h. actives 1.2% (n = 360,000). inhibition, % at 12.6 µM. AID 652154;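 active means mean replicate inhibition at least 60% with every replicate also reaching 60%; inconclusive means only one of the two criteria is met; inactive means mean below 60% and not all replicates reaching 60%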;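 further: luciferase light reporting Pax8 driven TPO promoter activity; plate controls were median of neutral control wells for no effect and mitoxantrone controls for full effect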
GAA850 FXN act: frataxin GAA850 promoter activation; HEK293 lucGAA850 FXN promoter luciferase reporter, 24 h; percent of 10 µM SAHA response; activation, % at 6 µM; actives 0.56% (n = 360,000); AID 540364;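 active means activation above the average of all compounds screened plus 3 SD, cutoff fixed separately per campaign, cut at about 7.5% in these data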;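 further: 0% = DMSO wells and 100% = 10 µM SAHA wells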
F508del corr: CFTR F508del correction in bronchial cells; AID 720511; activity (quench increase), % at 7.58 µM; actives 0.36% (n = 350,000); CFBE cells, YFP halide quenching; stimulated with forskolin plus potentiator P3; % fluorescence drop versus neutral controls;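 active means mean added fluorescence quench of at least 8% versus neutral control, with both replicates also reaching 8%; inconclusive means only one of the mean or replicate conditions met; inactive means mean below 8% and not both replicates reaching 8%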;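 further: cells transiently co-express mutant CFTR-F508del with the halide-sensitive YFP; corrector assay measuring rescue of mutant channel to the surface after 24 h compound exposure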
Active calls of the source: *; u = inconclusive; x = not tested or not shown; [ ] = dose if it differs, or a comment. An excerpt weighted towards active compounds, which were near 2.5% of everything screened.

SMILES	Env fusion inh	EWS-Fli inh	PAX8 reporter	GAA850 FXN act	F508del corr
Cc1ccccc1N1CN(Cc2ccco2)CNC1=S	x	-5	61*	2	-1
C[C@@H]1CN([C@H](C)CO)C(=O)Cc2cc(NS(=O)(=O)c3cn(C)cn3)ccc2O[C@H]1CN(C)CC1CCCCC1	1[16.7 µM]	-3	-11	x	2
CCNC(=O)C[C@H]1CC[C@@H]2[C@@H](COc3ccc(NC(=O)C4CCOCC4)cc3C(=O)N2C)O1	-13[16.7 µM]	-4	-7	x	-2
CC(C)NC(=O)Nc1ccc2c(c1)C(=O)N([C@H](C)CO)C[C@@H](C)[C@@H](CN(C)Cc1ccc(C(F)(F)F)cc1)OCCCC[C@@H](C)O2	35[16.7 µM]	-1	-13	x	2
Cc1noc(C)c1S(=O)(=O)Nc1ccc2c(c1)C(=O)N([C@@H](C)CO)C[C@@H](C)[C@@H](CN(C)S(=O)(=O)c1ccc(F)cc1)OCCCC[C@@H](C)O2	-2[16.7 µM]	0	6	x	3
Cc1c(C(=O)N2CCN(C)CC2)oc2c1C(=O)CC(C)(C)C2	x	-2	x	0	-2
C[C@@H]1CN([C@H](C)CO)C(=O)CCCn2cc(nn2)CO[C@H]1CN(C)Cc1ccncc1	x	1	-3	x	-5
COc1ccccc1NC(=O)CN(c1ccc(C23CC4CC(CC(C4)C2)C3)cc1)S(C)(=O)=O	104*	x	x	9.4*	x
COc1ccc(OC)c(-c2cnc(OC(C)(C)C)nc2OC(C)(C)C)c1	-178	71*	11	-1	14*
O=C(Nc1ccc(OCC(F)(F)C(F)F)c(C(F)(F)F)c1)c1ccc(Cl)cc1	69*	x	x	-7	x
COc1ccc(NC(=O)Nc2ccc3c(c2)C(=O)N([C@@H](C)CO)C[C@H](C)[C@@H](CN(C)S(=O)(=O)c2c(C)noc2C)OCCCC[C@H](C)O3)cc1	68*[16.7 µM]	-1	3	x	2
O=C(C1=C(c2ccccc2)C(=O)c2ccccc2C1=O)c1ccccc1	155*	61*	78*	-14	-2
C[C@H]1CCCCO[C@H](CN(C)C(=O)Nc2cccc3ccccc23)[C@@H](C)CN([C@@H](C)CO)C(=O)c2cc(NS(=O)(=O)c3ccccc3)ccc2O1	27[16.7 µM]	27	72*	x	-5
C[C@H](CO)N1C[C@H](C)[C@H](CN(C)S(=O)(=O)c2ccc(F)cc2)Oc2ccc(NS(=O)(=O)c3ccccc3)cc2C1=O	-15[16.7 µM]	9	-1	x	-2
CCOCCC(=O)Nc1ccc2c(c1)c(=O)n(C)n2C/C=C/c1ccccc1	-19	60*	20	-4	1
COc1ccc(NC(=O)Nc2ccc3c(c2)C(=O)N([C@H](C)CO)C[C@H](C)[C@H](CN(C)S(=O)(=O)c2ccc(F)cc2)O3)cc1	69*[16.7 µM]	21	1	x	1
COc1cccc(-c2ccc3c(c2)[C@H]2[C@H](CCN2S(=O)(=O)c2ccccc2OC)[C@@H](CO)N3C)c1	x	-5	92*	x	6
CC(C)NC(=O)N1CCCCN2[C@H](CO)[C@@H](c3ccc(C#Cc4ccccc4)cc3)[C@@H]2C1	x	-8	11	x	5
C[C@H]1CN([C@@H](C)CO)C(=O)c2cc(-c3cccc(C#N)c3)cnc2O[C@@H]1CN(C)Cc1cccnc1	x	-3	-53	x	0
Cc1ccc(-c2ccc3c(c2)O[C@H](CN(C)C(=O)Nc2ccc(F)cc2)[C@H](C)CN([C@H](C)CO)S3(=O)=O)cc1	-18[16.7 µM]	18	x	x	1
C[C@@H]1CN([C@@H](C)CO)C(=O)Cc2cc(N(C)C)ccc2O[C@H]1CN(C)Cc1ccc(Cl)c(Cl)c1	17[16.7 µM]	-1	71*	x	0
O=C(NCC[C@H]1CC[C@H](NC(=O)c2cnccn2)[C@H](CO)O1)Nc1ccc(Cl)cc1	5[16.7 µM]	-41	-48	x	-1
COc1ccc(C)cc1NC(=O)CSc1nnc(CC(=O)Nc2cccc(C(F)(F)F)c2)n1C	80*	x	x	-1	x
COc1ccc(NC(=O)C2(C)Cc3c(-c4cccc(NC(C)=O)c4)ccnc3O2)cn1 (centres undefined)	-115	59*	x	-2	4
COc1ccc2c3c(n(C)c2c1)[C@H](CO)N(C(=O)Nc1ccc(F)cc1)CC31CCN(C(=O)c2ccc3c(c2)OCO3)CC1	x	-8	77*	x	2
SMILES	Env fusion inh	EWS-Fli inh	PAX8 reporter	GAA850 FXN act	F508del corr
Cc1cc(O)c(C(=O)/C=C/c2cccc([N+](=O)[O-])c2)c(=O)o1	3	1	0	1	-2
COc1ccccc1C1CC(=O)Nc2cc3c(cc21)OCCO3 (centres undefined)	x	40	x	0	11*
O=C(C[C@@H]1C[C@H]2c3cc(NC(=O)C4CCC4)ccc3O[C@H]2[C@H](CO)O1)NCC(F)(F)F	93*[16.7 µM]	-6	3	x	1
COc1ccc(C(=O)N2c3ccccc3C=CC2C#N)cc1 (centres undefined)	9	-1	4	0	0
Cc1ccc(S(=O)(=O)N(C)C[C@@H]2OCCCC[C@H](C)Oc3ccc(NS(=O)(=O)c4ccc(Cl)cc4)cc3C(=O)N([C@H](C)CO)C[C@@H]2C)cc1	-27[16.7 µM]	19	74*	x	0
O=C(c1cccc(S(=O)(=O)NCc2ccccc2)c1)N1CCN(c2cccc(C(F)(F)F)c2)CC1	61*	x	40	-2	3
COc1ccc(S(=O)(=O)N2CCCCN3[C@H](CO)[C@H](c4ccc(C5=CCCC5)cc4)[C@H]3C2)cc1	x	9	5	x	-1

Source: PubChem (several laboratories)
